Screening results as filed in PubChem.
The list is not random: actives were taken first. Their share in the collection is about 19%.
MARV entry inh: inhibitors of Marburg virus binding or cell entry; Marburg virus pseudotyped entry inhibition, cell reporter; Potency, µM (top dose mostly 37.8 µM), for the others: top-dose activity change, negative = inhibition, hits mostly inhibitors; actives 1.8% (n = 300,000); AID 540276; calls by dose curve; tested in HEK293 cells; also: potency is read from the fitted curve at half-maximal effect; % is scaled to controls: 0 for no effect and ±100 for the full control effect
Lassa entry inh: inhibitors of Lassa virus binding or cell entry | Lassa virus pseudotype entry inhibition, cell reporter | Potency, µM (titrated, usually from 37.9 µM), inactives show at the top dose activity change, negative = inhibition, usual class: inhibitors | actives 1.2% (n = 300,000); calls by dose curve; tested in HEK293 cells; also: potency is read from the fitted curve at half-maximal effect; % is scaled to controls: 0 for no effect and ±100 for the full control effect; nearly all actives have a fitted effect of over 50% in size
CHX counter: counter-screen hit for Shiga toxin inhibitors, cycloheximide | cell reporter, cycloheximide protein synthesis inhibition counterscreen | max response, % | actives 12% (n = 300,000); in the data active = max response mostly above about 13%, no sharp cut-off; inactive = mostly below about 14%; also: read at 38.3 µM for the half of the compounds with a filed dose; 0% is about no effect
Pf growth 48h: inhibits P. falciparum growth in the first generation, 48 h | P. falciparum luciferase growth in erythrocytes, 48 h | Potency, µM (doses to about 28.7 µM), without a hit: top-dose activity change, negative = inhibition, actives largely listed as inhibitors | AID 504832 | actives 5.9% (n = 310,000); also: potency is read from the fitted curve at half-maximal effect; % is scaled to controls: 0 for no effect and ±100 for the full control effect
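Erythrocytes infected with P. falciparum carrying an integrated firefly luciferase reporter (2% hematocrit, 0.1% parasitemia final) were exposed to compounds in RPMI 1640 with 0.5% Albumax at 37 C, 5% CO2. Growth inhibition was scored as reduced luminescence.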
Pf growth 96h: P. falciparum growth inhibition at 96 hours; P. falciparum luciferase reporter growth, 96 h; Potency, µM (doses to about 28.7 µM), without a hit: top-dose activity change, negative = inhibition, usual class: inhibitors; actives 6.9% (n = 320,000); AID 504834; also: potency is read from the fitted curve at half-maximal effect; % is scaled to controls: 0 for no effect and ±100 for the full control effect
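Erythrocytes infected with luciferase-expressing P. falciparum were dispensed at 2% hematocrit and 0.05% parasitemia (final), then incubated with compounds 96 hours at 37 C in 5% CO2. Luminescence after detection reagent addition reported growth.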
Shiga inhibitor: inhibitors of Shiga toxin in Vero cells; Vero cells, Shiga toxin protein synthesis inhibition reporter; inhibition, % at 38.7 µM; actives 9.2% (n = 290,000); in the data active = inhibition mostly above about 28%, no sharp cut-off; inactive = mostly below about 43%; also: 0% is about no effect
Active calls of the source: *; [ ] = another dose, or the depositor's remark. Unless noted, calls follow the shape of the dose curve; as a rule, active = well fitted inhibition curve with a large enough effect; inconclusive = small, poorly fitted or top-dose-only effect, or another doubt; inactive = no such curve, though single readings can be large or run the other way.

`CC(=O)N1CCN(C(=O)c2cc3c(s2)CCCC3)CC1` gave MARV entry inh 25.0% and Lassa entry inh 20.2%.
`Cn1c(C(=O)NC2CCCCC2)cc2sccc21` gave MARV entry inh inconclusive, Lassa entry inh 10.9%, CHX counter 28.7*, Pf growth 48h 69.9% and Shiga inhibitor 50.5.
`c1ccc2c(N3CCCC3)nc(-c3ccncc3)nc2c1` gave MARV entry inh inconclusive, Lassa entry inh -4.5%, CHX counter -0.7, Pf growth 48h inconclusive, Pf growth 96h inconclusive and Shiga inhibitor -12.5.
Screening CCCCCCn1cnc2c(oc3nc4c(cc32)CCCC4)c1=O returned CHX counter 12.5*, Pf growth 48h 58.9%, Pf growth 96h inconclusive and Shiga inhibitor 9.2.
For COc1c(C)cc(S(=O)(=O)NCc2ccco2)c(C)c1C the results were MARV entry inh -16.2%[46.1 µM], Lassa entry inh -5.2%, CHX counter 14.7*, Pf growth 48h inconclusive, Pf growth 96h inconclusive and Shiga inhibitor 21.0.
`Cc1c(C)c2c(OCC(=O)N3CCC(C(=O)O)CC3)cc3c(c2oc1=O)CCC(C)(C)O3` gave CHX counter -2.8, Pf growth 48h inconclusive, Pf growth 96h 5.22µM* and Shiga inhibitor -2.4.
For COc1ccc(OC)c(CNC(=O)c2cc3ccc4cccnc4c3[nH]2)c1 the results were Lassa entry inh 7.2%[46.1 µM].
Screening CCOC(=O)CN1C(=O)C(CC)Oc2ccccc21 (stereo not given) returned MARV entry inh 11.2%, Lassa entry inh 27.9%, CHX counter 1.8, Pf growth 48h 45.1% and Shiga inhibitor -16.7.
For CC(C)NC(=O)C1CCN(C(=O)c2ccc(-c3ccccc3)cc2)CC1 the results were MARV entry inh -4.1%, Lassa entry inh 4.7%, CHX counter -1.2, Pf growth 48h -17.1%, Pf growth 96h 30.2% and Shiga inhibitor -5.2.
For CCOc1ccc(C(C)NC(=S)NC2CCCCC2)cc1OCC (stereo not given) the results were MARV entry inh -5.1%[46.1 µM], Lassa entry inh -16.0%, CHX counter -4.1, Pf growth 48h 0.0828µM*, Pf growth 96h inconclusive and Shiga inhibitor 1.2.
Cc1cc(C(F)(F)F)c2c(N)c(C(=O)Nc3cc(C)on3)sc2n1 was read as MARV entry inh inconclusive, Lassa entry inh 1.9%, CHX counter 55.3*, Pf growth 48h 159.3%, Pf growth 96h inconclusive and Shiga inhibitor 116.6*.
CC(=O)Nc1cnn(Cc2ccc(Br)cc2)c1 was read as MARV entry inh 12.1%, Lassa entry inh 1.6%, CHX counter -0.4, Pf growth 48h 4.1% and Shiga inhibitor -4.1.
`O=C(CCc1ccccc1)c1nnc(-c2ccccc2)o1` gave MARV entry inh inconclusive, Lassa entry inh inconclusive, CHX counter 30.4*, Pf growth 48h 42.3%, Pf growth 96h 25.1% and Shiga inhibitor 42.0.
For COc1cc(/C=C(/C#N)c2nc3ccccc3[nH]2)ccc1OCC(=O)Nc1ccccc1C(C)C the results were MARV entry inh -2.2%, CHX counter 2.4, Pf growth 48h inconclusive, Pf growth 96h 9.28µM* and Shiga inhibitor 31.9.
Screening CC1=NN(c2ccccc2)C(=O)C1C(=O)c1ccccc1 (stereo not given) returned MARV entry inh inconclusive, Lassa entry inh inconclusive, CHX counter 7.1, Pf growth 48h 20.1%, Pf growth 96h 42.2% and Shiga inhibitor 10.1.
Screening O=C(CSc1nccn1Cc1ccccc1)Nc1nccs1 returned MARV entry inh 2.3%, Lassa entry inh inconclusive, CHX counter 37.2*, Pf growth 48h 40.2%, Pf growth 96h 9.9% and Shiga inhibitor active.
O=C(N/N=C/c1ccoc1)c1ccccc1Br was read as MARV entry inh 9.7%[46.1 µM], Lassa entry inh inconclusive, CHX counter 7.2, Pf growth 48h 0.7%, Pf growth 96h -6.9% and Shiga inhibitor 1.5.
Screening Clc1ccc(Cn2c(-c3cccnc3Cl)nc3ccccc32)c(Cl)c1 returned MARV entry inh -23.0%, Lassa entry inh -5.3%, CHX counter -3.9, Pf growth 48h inconclusive, Pf growth 96h inconclusive and Shiga inhibitor 28.6.
Cc1cc(CNC(=O)CC2C(=O)NCCN2CC(c2ccccc2)c2ccccc2)on1 (stereo not given) was read as MARV entry inh inconclusive, Lassa entry inh -0.5%, CHX counter -2.4, Pf growth 48h 1.5%, Pf growth 96h 14.7µM* and Shiga inhibitor 13.8.
Screening CCOC(=O)c1cnc2c(-c3ccc(F)cc3)cnn2c1C(F)(F)F returned MARV entry inh -0.4%, Lassa entry inh inconclusive, CHX counter 17.4*, Pf growth 48h inconclusive, Pf growth 96h inconclusive and Shiga inhibitor 27.5*.
O=S(=O)(c1ccccc1)c1nc(-c2ccc(F)cc2)oc1N1CCOCC1 was read as MARV entry inh -7.4%[46.1 µM], Lassa entry inh inconclusive, CHX counter -2.2, Pf growth 48h -5.6%, Pf growth 96h 33.8% and Shiga inhibitor -3.8.
Screening O=C(CNCC1CCCO1)N1CCCCCC1 (stereo not given) returned MARV entry inh 6.5%[46.1 µM], Lassa entry inh 9.2%, CHX counter -1.5, Pf growth 48h -2.2%, Pf growth 96h -1.1% and Shiga inhibitor 8.2.
O=C(NCc1nc2ccccc2[nH]1)c1cccc(S(=O)(=O)N2CCCCC2)c1 was read as MARV entry inh -8.5%[46.1 µM], Lassa entry inh -13.2%, CHX counter -2.4, Pf growth 48h -15.9%, Pf growth 96h 11.8% and Shiga inhibitor -10.6.
Screening COc1ccc(C(c2nnnn2Cc2ccccc2)N2CCN(c3nc4ccccc4s3)CC2)cc1OC (stereo not given) returned MARV entry inh inconclusive, Lassa entry inh inconclusive, CHX counter -1.6, Pf growth 48h 10.4µM*, Pf growth 96h 18.1% and Shiga inhibitor 13.4.
Screening CC1(C)CC(=O)C(=CN2CCOCC2)C(=O)C1 returned MARV entry inh 13.7%[46.1 µM], Lassa entry inh -1.6%[46.1 µM], CHX counter -1.5, Pf growth 48h 26.6%, Pf growth 96h inconclusive and Shiga inhibitor -12.5.
`CN(C(=O)COC(=O)c1cc2c(s1)CCCCC2)C1CCS(=O)(=O)C1` (stereo not given) gave MARV entry inh 0.9%, Lassa entry inh -10.9%, CHX counter -2.2, Pf growth 48h 2.3%, Pf growth 96h -6.7% and Shiga inhibitor 2.3.
Screening Cc1ccc(S(=O)(=O)N2CCN(C(=O)c3ccc(-n4cncn4)c([N+](=O)[O-])c3)CC2)cc1C returned MARV entry inh -17.8%, Lassa entry inh -11.6%, Pf growth 48h inconclusive and Pf growth 96h 7.38µM*.
Screening Cc1ccc(S(=O)(=O)N(C)C)cc1NS(=O)(=O)c1ccc(Cl)s1 returned MARV entry inh -5.8%, Lassa entry inh 5.1%, CHX counter 1.6, Pf growth 48h -14.6%, Pf growth 96h 14.7% and Shiga inhibitor 12.6.
O=C1CC(C(=O)O)C(c2ccccc2)c2ccccc21 (stereo not given) was read as MARV entry inh 2.2%[46.1 µM] and Lassa entry inh 22.0%[46.1 µM].
For O=C(O)c1ccc(C2SCC(=O)N2Cc2ccccc2)cc1 (stereo not given) the results were MARV entry inh 3.8%, Lassa entry inh 2.2%, CHX counter -2.5, Pf growth 48h -3.9%, Pf growth 96h 1.65µM* and Shiga inhibitor -6.4.
